Among the data in PubChem BioAssay AID1903 (Southern Research Specialized Biocontainment Screening …, 2009) are inhibition values, retold here.

SMILES strings stand for the structures. Among all 310,000 compounds or so, about 1,200 (0.39%) were called active. No rule for the calls is given here. These entries were drawn from the full list. Results with a measured potency or affinity are listed apart.

The target in this assay is Large T antigen (Simian virus 40) (UniProt P03070). Briefly: SV40 large T antigen inhibitors, biochemical (AID 1903). Conditions: SV40 large T antigen ATPase/helicase inhibition assay; at 20 µM; active compounds read high.
Large T antigen (Simian virus 40), sequence (P03070 whole entry, looked up): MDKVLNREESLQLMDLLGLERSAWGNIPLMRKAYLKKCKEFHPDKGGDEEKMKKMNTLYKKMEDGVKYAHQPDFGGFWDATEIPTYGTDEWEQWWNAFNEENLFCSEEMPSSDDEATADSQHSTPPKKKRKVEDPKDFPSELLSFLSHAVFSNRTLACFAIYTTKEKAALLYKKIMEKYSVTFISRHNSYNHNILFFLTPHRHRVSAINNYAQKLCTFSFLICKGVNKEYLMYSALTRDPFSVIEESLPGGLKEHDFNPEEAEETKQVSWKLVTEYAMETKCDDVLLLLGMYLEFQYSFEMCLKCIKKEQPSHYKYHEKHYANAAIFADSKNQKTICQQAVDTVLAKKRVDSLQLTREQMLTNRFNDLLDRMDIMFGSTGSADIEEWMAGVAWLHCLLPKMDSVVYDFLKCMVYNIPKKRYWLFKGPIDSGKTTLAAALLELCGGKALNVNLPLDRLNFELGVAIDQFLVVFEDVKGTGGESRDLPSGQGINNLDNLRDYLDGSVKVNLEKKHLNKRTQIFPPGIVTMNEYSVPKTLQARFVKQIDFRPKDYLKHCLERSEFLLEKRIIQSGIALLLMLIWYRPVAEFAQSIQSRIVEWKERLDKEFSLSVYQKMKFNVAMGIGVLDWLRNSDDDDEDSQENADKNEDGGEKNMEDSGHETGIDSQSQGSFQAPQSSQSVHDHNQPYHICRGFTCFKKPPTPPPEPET
Take `Cc1c(C(=O)N2CCOCC2)c(S(=O)(=O)Nc2ccc(OC(F)(F)F)cc2)c(C)n1C`: the inhibition (in general, the drop in the measured response relative to a control, in per cent) was 4.66% (inactive).

In the case of `CC(=O)c1c(C)[nH]c(C(=O)OC2CCCCC2=O)c1C` (stereo not drawn), the inhibition was 6.27% (inactive).

Regarding `Cc1ccsc1C=Nc1c(C)n(C)n(-c2ccccc2)c1=O`, the inhibition was 4.72% (inactive).

Regarding `COCCNC(=O)C(c1ccco1)N(C(=O)Cn1nnc2ccccc21)c1ccccc1C` (stereo not drawn), the inhibition was 2.93% (inactive).

Consider `Cc1ccc(CN2CC(C(=O)N(C)CC(=O)Nc3cccc(F)c3)CC2=O)cc1` (stereo not drawn), for which the inhibition is 25.6% (inactive).

For `CC(CC(=O)N(C)c1c(N)n(Cc2ccccc2)c(=O)[nH]c1=O)c1ccccc1` (stereo not drawn), the inhibition is 12.7% (inactive).

Consider `COc1ccccc1CNc1nc(S(=O)(=O)c2ccccc2)c(Cl)s1`, for which the inhibition was 21.1% (inactive).

On to `O=C(NC1CCCCC1)C(c1ccco1)N(CCc1ccccc1)C(=O)C(F)(F)F` (stereo not drawn), for which the inhibition is 9.43% (inactive).

As for `COC(=O)c1cccc(NC(=O)c2cnn(C)c2)c1`, the inhibition is 3.5% (inactive).

Regarding `CN(C)c1nc(N/N=C/c2c[nH]c3ccccc23)nc(N2CCOCC2)n1`, the inhibition was 27.1% (inactive).

Regarding `Oc1c(Br)cc(Cl)cc1C=Nc1ccc(N2CCOCC2)cc1`, the inhibition is 17.2% (inactive).

Turning to `Cc1cc(Br)cc(C=Nc2ccc(N3CCOCC3)cc2)c1O`, the inhibition was 19.2% (inactive).

Take `C(=N\Nc1nc(Nc2ccccc2)nc(N2CCOCC2)n1)/c1c[nH]c2ccccc12`: the inhibition was 5.43% (inactive).

As to `Oc1cc(Br)ccc1C=Nc1ccc(N2CCCCC2)cc1`, the inhibition was 10.6% (inactive).

Turning to `Oc1c(Cl)cc(Cl)cc1C=Nc1ccc(N2CCOCC2)cc1`, the inhibition is 15.7% (inactive).

With `O=C1[C@H]2[C@@H](c3ccc(Cl)cc3)N3C(=O)N(c4cccc(Cl)c4)C(=O)[C@@]3(Cc3ccccc3)[C@H]2C(=O)N1C1CCCCC1`, the inhibition is 6.67% (inactive).

As to `Cc1ccc(S(=O)(=O)N2CCN(S(=O)(=O)c3ccc4c(c3)OCCO4)CC2)cc1`, the inhibition was 2.43% (inactive).

In the case of `O=C(C1CCN(C2CC(=O)N(c3ccc(F)cc3)C2=O)CC1)N1CCOCC1` (stereo not drawn), the inhibition was 6.36% (inactive).

As to `COc1ccccc1N1CCN(C(CNS(C)(=O)=O)c2cccnc2)CC1` (stereo not drawn), the inhibition is 10% (inactive).

Consider `CCOC(=O)c1[nH]c(C)c(C(=O)N2CCN(c3ccc(F)cc3)CC2)c1C`, for which the inhibition is 27.5% (inactive).

Consider `C/C(CC(=O)Nc1ccc2c(c1)OCCO2)=N\NC(=O)COc1cccc(C)c1`, for which the inhibition was 6.15% (inactive).

Take `O=C(COC(=O)[C@@H]1CCCN1S(=O)(=O)c1ccc(Cl)cc1)NC1CCS(=O)(=O)C1` (stereo partly drawn): the inhibition was 1.86% (inactive).

For the compound `CCOc1ccc(/C=N/NS(=O)(=O)c2ccc(C)cc2)cc1OC`, the inhibition was 12.6% (inactive).

As to `Cc1ccc(C2C3=C(CCCC3=O)Nc3[nH]c(=S)[nH]c(=O)c32)cc1` (stereo not drawn), the inhibition was 23.7% (inactive).

On to `COC(=O)C1=C(C)Nc2[nH]c(=S)[nH]c(=O)c2C1c1ccc(O)cc1` (stereo not drawn), for which the inhibition is 26.6% (inactive).

As for `COC1Cc2ccccc2N(C(N)=O)c2ccccc21` (stereo not drawn), the inhibition is 11.8% (inactive).

As for `NS(=O)(=O)c1ccc(CCNC(=O)CSc2nc3ccccc3c3nc(CCN4CCCCC4)nn23)cc1`, the inhibition was 1.71% (inactive).

`COc1ccc(C2=CC3=C(Br)C(=O)C(C)(OC(=O)c4cccs4)C(=O)C3=CO2)cc1` (stereo not drawn): the inhibition is 52.5% (inactive).

For the compound `COc1ccc(C2=CC3=C(Br)C(=O)C(C)(OC(=O)c4ccco4)C(=O)C3=CO2)cc1` (stereo not drawn), the inhibition was 50.8% (inactive).

With `COc1ccc2oc(C)c(C(=O)NN)c2c1`, the inhibition is 28.3% (inactive).

`O=C(NC1CCS(=O)(=O)C1)Oc1ccccc1` (stereo not drawn): the inhibition was 6.71% (inactive).

Take `O=C(NC1CCS(=O)(=O)C1)Oc1ccc(Cl)cc1` (stereo not drawn): the inhibition was 9.05% (inactive).

With `O=[N+]([O-])c1ccccc1-c1cc(-c2cc(Cl)ccc2O)n[nH]1`, the inhibition was 19% (inactive).

With `O=[N+]([O-])c1ccccc1-c1cc(-c2ccccc2O)n[nH]1`, the inhibition is 5.15% (inactive).

On to `O=C(OCC(=O)N1CCN(c2ccccc2)CC1)c1cccs1`, for which the inhibition is 3.9% (inactive).

For the compound `O=C(CSc1ccc(-c2nc3ccccc3[nH]2)cn1)Nc1ccc2c(c1)OCCO2`, the inhibition is 3.79% (inactive).

Turning to `CCN(c1ccc(NC(=O)COC(=O)c2ccc(C)s2)cc1)C(C)C`, the inhibition is 29.8% (inactive).

Turning to `CCOC(=O)c1c(N)sc(N)c1C(=O)OCC`, the inhibition is 36.6% (inactive).

Consider `CCOC(=O)c1c(C)[nH]sc1=S`, for which the inhibition is 15% (inactive).

For the compound `O=C(NC(=S)Nc1ccccc1[N+](=O)[O-])c1cncc(Br)c1`, the inhibition is 7.4% (inactive).

With `CCOc1ccc(Br)cc1S(=O)(=O)Nc1ccc(C(=O)Nc2ccccc2OC)cc1`, the inhibition is 11.7% (inactive).

As for `O=[N+]([O-])c1ccc2c(c1Nc1ccccc1Cl)=NC1(CCCCC1)N=2`, the inhibition was 14.5% (inactive).

Turning to `CCN(CC)C(=O)C(=O)c1cccn1-c1ccc(C#N)cc1`, the inhibition was 12.2% (inactive).

For `O=C(Nc1ccccc1)c1ccc(NCC2CCCO2)c([N+](=O)[O-])c1` (stereo not drawn), the inhibition is 16.3% (inactive).

As to `COc1ccc(NC(=O)NC(C)(C(F)(F)F)C(F)(F)F)cc1`, the inhibition is 1.34% (inactive).

With `CC(NC(=O)Nc1ccccc1O)(C(F)(F)F)C(F)(F)F`, the inhibition was 10.1% (inactive).

Consider `O=C(Nc1ccccc1N1CCN(C(=O)c2ccc(Cl)cc2)CC1)c1cccnc1`, for which the inhibition was -3.62% (inactive).

Turning to `Cc1noc(C)c1CS(=O)(=O)c1ccc([N+](=O)[O-])cc1`, the inhibition is 4.7% (inactive).

Take `CC/C(=N\Nc1nncc2ccccc12)c1ccc(F)cc1`: the inhibition was 0.15% (inactive).

`O=C(c1ccncc1)c1ccc(N2CCN(C3CC(=O)N(Cc4cccs4)C3=O)CC2)cc1` (stereo not drawn): the inhibition was 4.51% (inactive).

As for `O=C1CC(N2CCN(c3ccc(F)cc3)CC2)C(=O)N1Cc1cccs1` (stereo not drawn), the inhibition is 7.54% (inactive).

`COc1cc2c(cc1NC(=O)CSc1ccc(Cl)cc1)oc1ccccc12`: the inhibition is 20.1% (inactive).

Consider `Cc1ccc(C(=O)CSc2nnc(-c3cccnc3)n2N)cc1`, for which the inhibition is 13.6% (inactive).

Turning to `O=C(COC(=O)CCC(NC(=O)OCc1ccccc1)C(=O)OCC(=O)Nc1ccccc1)Nc1ccccc1` (stereo not drawn), the inhibition is 9.57% (inactive).

Turning to `O=C(O)/C=C/C(=O)Nc1ccc(-n2nccc2C(F)(F)F)cc1`, the inhibition was 22.7% (inactive).

Regarding `O=C(NN1C(=O)/C(=C/c2cccc(O)c2)SC1=S)c1ccccc1O`, the inhibition was 0.53% (inactive).

Regarding `CC(/C=C1\SC(=S)N(NS(=O)(=O)c2ccccc2)C1=O)=C\c1ccccc1`, the inhibition is 28.2% (inactive).

With `O=C(NN1C(=O)/C(=C/c2ccc(O)cc2)SC1=S)c1ccccc1O`, the inhibition is 38% (inactive).

As for `O=C1/C(=C\c2ccc(Br)cc2)SC(=S)N1NS(=O)(=O)c1ccccc1`, the inhibition was 5.34% (inactive).

As to `CCCC1NC(=S)N(C2CCCCC2)C1=O` (stereo not drawn), the inhibition is 1.78% (inactive).

On to `Cc1ccc(-c2cc3c(n2-c2ccc(C(=O)O)cc2)CCCC3=O)cc1`, for which the inhibition was 11% (inactive).

For `Cc1ccc(-n2c(C)cc3c2CCCC3=O)cc1`, the inhibition was 17.7% (inactive).

For the compound `CCC(C)(C)n1nnnc1C(c1ccccc1F)N1CCC(C(N)=O)CC1` (stereo not drawn), the inhibition is 8.52% (inactive).

As for `O=C(COc1ccc(Cl)cc1)NCc1nnc(SCC(=O)NC2CCCC2)o1`, the inhibition is 14.1% (inactive).

For `COc1ccc2cc(C(=O)N3CCN(c4ccccc4OC)CC3)[nH]c2c1`, the inhibition is 2.37% (inactive).

Regarding `O=c1c2ccccc2[nH]c2ccccc12`, the inhibition was 7.79% (inactive).

Take `Cc1ccc2[nH]c3ccccc3c(=O)c2c1`: the inhibition is 4.82% (inactive).

Take `Cc1ccc(C)c(OC(=O)c2cccnc2Cl)c1C`: the inhibition is 25.3% (inactive).

For `CCOCCn1c(SCc2ccccc2)nc2c1c(=O)[nH]c(=O)n2C`, the inhibition is 16.9% (inactive).

For `CCOC(=O)C1C(c2ccccc2)C(C(=O)OCC)S(=O)(=O)C(CCN(CC)CC)S1(=O)=O` (stereo not drawn), the inhibition is 4.87% (inactive).

Regarding `COC(=O)Cc1nnc(SCC(=O)Nc2ccccc2)c2ccccc12`, the inhibition is 11.3% (inactive).

Take `COc1ccc(NC(=O)Cn2c3ccccc3c3nc4n(c(=O)c32)CCS4)cc1OC`: the inhibition is 10.1% (inactive).

`O=C(c1nnsc1S(=O)(=O)c1ccc(Cl)cc1)N1CCOCC1`: the inhibition was 4.81% (inactive).

For the compound `Cc1nnsc1C(=O)Nc1ccc(Cl)cc1`, the inhibition is 3.36% (inactive).

`O=C(Nc1ccccc1)Nc1snnc1C(=O)Nc1cccc(O)c1`: the inhibition is 10.9% (inactive).

In the case of `O=C(c1cc(-c2ccc(Cl)cc2)on1)N1CCOCC1`, the inhibition was 7.19% (inactive).

For `Clc1cccc(NCc2nnc(SCc3ccc(Cl)cc3Cl)o2)c1`, the inhibition is 0.46% (inactive).

For the compound `COc1ccc(/C=N/NC(=O)c2ccccc2OC)cc1COc1ccccc1[N+](=O)[O-]`, the inhibition is 1.66% (inactive).

For `CCOC(=O)c1nc(-c2ccccc2)sc1C(C)=O`, the inhibition was 13.2% (inactive).

Take `Cc1ccc(C)c(NC(=O)CN(C)C(=O)c2cc3ccccc3o2)c1`: the inhibition is 13.7% (inactive).

Turning to `CN1CCN(c2ccc(S(=O)(=O)N3CCCCC3)cc2[N+](=O)[O-])CC1`, the inhibition was 23.6% (inactive).

On to `COc1ccc(N2CCN(c3ccc(C(N)=O)cc3[N+](=O)[O-])CC2)cc1`, for which the inhibition was 20.4% (inactive).

`O=[N+]([O-])c1ccc(N2CCCCC2)cn1`: the inhibition was 4.49% (inactive).

For the compound `CC(=O)c1ccc(N2CCN(c3ccc(C(N)=O)cc3[N+](=O)[O-])CC2)cc1`, the inhibition is 12.7% (inactive).

With `O=[N+]([O-])c1cc(S(=O)(=O)Nc2ccccc2)ccc1N1CCN(c2ccc(O)cc2)CC1`, the inhibition is 17.3% (inactive).

Regarding `O=[N+]([O-])c1ccc(N2CCOCC2)cn1`, the inhibition was 20.2% (inactive).

`CSc1ncccc1C(=O)Nc1nc(C(C)(C)C)cs1`: the inhibition is 8.58% (inactive).

Turning to `COc1ccc(C(CC(=O)NCc2ccccc2)C(C)C)cc1` (stereo not drawn), the inhibition was 6.33% (inactive).

On to `Cc1c(NC(=O)C(C)OC(=O)COc2ccccc2)c(=O)n(-c2ccccc2)n1C` (stereo not drawn), for which the inhibition is 10.4% (inactive).

Consider `CCCCN(CCCC)CCNC(=O)Cc1nc2c(c(=O)[nH]c(=O)n2C)n1C`, for which the inhibition is 3.54% (inactive).

For `CC(NC(=O)Nc1ccc(F)cc1F)c1ccc2c(c1)OCO2` (stereo not drawn), the inhibition is 16.7% (inactive).

Consider `CCCn1c(SCC(=O)NCc2ccc(C)cc2)n[nH]c1=O`, for which the inhibition was 7.77% (inactive).

Consider `COc1ccc(NC(=O)CN(C)C(=O)c2cccc(S(=O)(=O)N3CCN(Cc4ccccc4)CC3)c2)cc1`, for which the inhibition was 8.39% (inactive).
